# PubChem BioAssay
# For part of these data: Potency and affinity values are given separately. Some of the results follow. The source made the active and inactive calls.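 How the source made its calls, unless noted: active means fitted half-maximal concentration within the tested dose range, moderate curve steepness, a statistically real signal drop, and little compound fluorescence or tag-binding interference; inactive means the rest.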
# What was measured:
# [1] = target: Cell division control protein 42 homolog (Homo sapiens) (UniProt P60953); test: activated mutant Cdc42 GTP-binding inhibitors, dose response, biochemical, multiplex bead flow cytometry, Bodipy-FL-GTP (AID 1333)
# Sequence of Cell division control protein 42 homolog (Homo sapiens) (P60953 whole entry, looked up): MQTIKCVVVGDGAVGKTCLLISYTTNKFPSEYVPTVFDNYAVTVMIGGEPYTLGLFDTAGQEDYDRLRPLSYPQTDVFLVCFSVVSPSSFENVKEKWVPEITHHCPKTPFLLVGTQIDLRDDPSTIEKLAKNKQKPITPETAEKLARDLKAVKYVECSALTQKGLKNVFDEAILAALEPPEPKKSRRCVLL
# [2] = target: Cell division control protein 42 homolog (Homo sapiens) (UniProt P60953); test: wildtype Cdc42 GTP-binding inhibitors, dose response, biochemical, multiplex bead flow cytometry, Bodipy-FL-GTP (AID 1334;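 active means fitted half-maximal concentration within the tested range, moderate curve steepness, significant signal drop, and little compound fluorescence or bead-linkage interference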); details: bead-based flow cytometry, Bodipy-FL-GTP binding to GST-Cdc42; at 100 µM (top of the series)
# [3] = test system: Ras-related protein Rab-7a (dog), GTP binding; test: Rab7 GTP binding inhibitors, potency, dose response, biochemical, wildtype, multiplex bead flow cytometry (AID 1336; call rule not given here)
# [4] = target: Ras-related C3 botulinum toxin substrate 1 (Homo sapiens) (UniProt P63000); test: wildtype Rac1 GTP binding inhibitors, dose response, biochemical, multiplex bead flow cytometry (AID 1340;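 active means dose curve with midpoint inside tested range, moderate steepness, plateau gap beyond fit error, low compound glow and bead-link interference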); details: GST-Rac1 beads, Bodipy-FL-GTP binding; at 100 µM (top of the series)
# [5] = target: GTPase HRas (Homo sapiens) (UniProt P01112); test: activated Ras mutant GTP binding inhibitors, dose response, biochemical, multiplex bead flow cytometry (AID 1341;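 active means dose-response curve with midpoint inside the tested range, moderate steepness, significant amplitude and little compound fluorescence or bead-attachment interference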;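 further: GST-tagged constitutively activated Ras mutant immobilized on beads and multiplexed with other GTPases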)
# [6] = disruption of biotin probe capture by avidin, counter-screen for RGS protein interaction modulators, biochemical, flow cytometry, bead-based (AID 1783;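 active means inhibition above 50%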;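 further: median green fluorescence of gated singlet beads compared with DMSO control wells; 0% = DMSO wells and 100% = complete loss of bead fluorescence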); details: streptavidin beads, fluorescein-biotin binding, at 10 µM, stronger effect = higher value
# [7] = target: Guanine nucleotide-binding protein G(o) subunit alpha (Homo sapiens) (UniProt P09471); test: RGS8-Galphao binding modulators, confirmation, biochemical, multiplexed bead flow cytometry, single concentration (AID 1836; in the data active means binding response below about 72% or above about 130%; inactive means in between;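 further: Galphao activated as GDP AlF4 complex before binding bead RGS8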); details: bead-based flow cytometry RGS8-Galphao binding, fluorescence; at 10 µM; actives lie on both sides
# Sequence of Guanine nucleotide-binding protein G(o) subunit alpha (Homo sapiens) (P09471 whole entry, looked up): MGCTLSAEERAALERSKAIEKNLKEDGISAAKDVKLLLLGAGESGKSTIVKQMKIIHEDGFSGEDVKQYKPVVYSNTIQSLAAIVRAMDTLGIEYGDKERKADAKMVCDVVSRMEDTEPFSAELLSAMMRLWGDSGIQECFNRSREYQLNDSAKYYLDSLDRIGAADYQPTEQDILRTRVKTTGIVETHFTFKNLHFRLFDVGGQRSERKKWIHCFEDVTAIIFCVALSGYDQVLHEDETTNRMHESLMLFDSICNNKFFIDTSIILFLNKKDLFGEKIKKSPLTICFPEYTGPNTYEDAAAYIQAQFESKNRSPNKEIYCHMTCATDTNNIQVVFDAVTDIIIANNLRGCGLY
# [8] = target: Guanine nucleotide-binding protein G(o) subunit alpha (Homo sapiens) (UniProt P09471); test: RGS7-Galphao binding modulators, confirmation, biochemical, multiplexed bead flow cytometry, single concentration (AID 1837; in the data active means response below about 75% or above about 130%; inactive means in between;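 further: fluorescent Galphao activated with GDP and aluminum fluoride binding bead-coupled RGS7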); details: bead-based flow cytometry RGS7-Galphao binding; at 10 µM; actives lie on both sides
# [9] = target: Regulator of G-protein signaling 16 (Homo sapiens) + Guanine nucleotide-binding protein G(o) subunit alpha (Homo sapiens) (UniProt O15492+P09471); test: modulators of RGS16-Galphao protein binding, confirmation, biochemical, single concentration, multiplexed bead flow cytometry (AID 1838; in the data active means response below about 74% or above about 130%; inactive means in between;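 further: Galphao activated as the GDP aluminium fluoride complex binding bead-coupled RGS16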); details: bead-based flow cytometry, at 10 µM, actives lie on both sides
# Sequence of Regulator of G-protein signaling 16 (Homo sapiens) + Guanine nucleotide-binding protein G(o) subunit alpha (Homo sapiens) (O15492 whole entry, looked up): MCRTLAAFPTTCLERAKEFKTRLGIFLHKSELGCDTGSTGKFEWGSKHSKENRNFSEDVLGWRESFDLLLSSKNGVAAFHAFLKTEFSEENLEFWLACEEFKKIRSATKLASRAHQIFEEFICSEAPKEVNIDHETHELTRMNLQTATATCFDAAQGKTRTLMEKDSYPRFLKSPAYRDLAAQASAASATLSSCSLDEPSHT
# Sequence of Regulator of G-protein signaling 16 (Homo sapiens) + Guanine nucleotide-binding protein G(o) subunit alpha (Homo sapiens) (P09471 whole entry, looked up): as the sequence (P09471 whole entry, looked up) above
# [10] = target: Guanine nucleotide-binding protein G(o) subunit alpha (Homo sapiens) (UniProt P09471); test: modulators of RGS4-Galphao protein binding, confirmation, biochemical, single concentration, multiplexed bead flow cytometry (AID 1840; in the data active means binding response below about 74% or above about 130%; inactive means in between); details: at 10 µM, actives lie on both sides
# [11] = target: Guanine nucleotide-binding protein G(o) subunit alpha (Homo sapiens) + Regulator of G-protein signaling 19 (Homo sapiens) (UniProt P09471+P49795); test: regulators of RGS19-Galphao binding, confirmation, biochemical, single point, multiplexed bead flow cytometry (AID 1841; in the data active means response below about 50% or above about 160%; inactive means in between;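 further: 100% = no compound control and 0% = blank background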); details: bead-based flow cytometry RGS19-Galphao binding; at 10 µM; actives lie on both sides
# Sequence of Guanine nucleotide-binding protein G(o) subunit alpha (Homo sapiens) + Regulator of G-protein signaling 19 (Homo sapiens) (P09471 whole entry, looked up): as above
# Sequence of Guanine nucleotide-binding protein G(o) subunit alpha (Homo sapiens) + Regulator of G-protein signaling 19 (Homo sapiens) (P49795 whole entry, looked up): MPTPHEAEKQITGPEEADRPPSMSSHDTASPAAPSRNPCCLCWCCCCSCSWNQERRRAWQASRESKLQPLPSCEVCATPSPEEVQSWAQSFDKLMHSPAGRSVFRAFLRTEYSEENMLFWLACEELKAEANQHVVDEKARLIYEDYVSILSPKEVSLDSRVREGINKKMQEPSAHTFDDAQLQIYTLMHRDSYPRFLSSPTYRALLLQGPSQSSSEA
# [12] = RPL19A-GFP modulators, yeast TOR pathway, confirmation, cell-based, S. cerevisiae, flow cytometry, cherry picks, mother/daughter gates (AID 2270;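 active means GFP response below 50% of the DMSO control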); details: S. cerevisiae RPL19A-GFP strain, 3 h, at 10 µM, stronger effect = lower value, 100 = same GFP as DMSO wells
# [13] = LAP4-GFP expression modulators in yeast, confirmation, cell-based, cherry picks, flow cytometry, mother/daughter gates (AID 2271;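 active means GFP response above 150% of the DMSO control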;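 further: ratio of sample to DMSO plate mean so 100% equals DMSO level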); details: S. cerevisiae LAP4-GFP strain, 3 h, at 10 µM, stronger effect = higher value
# [14] = modulators of MEP2-GFP levels in yeast, confirmation, S. cerevisiae, flow cytometry GFP, cherry picks (AID 2272;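 active means GFP response above 150% of the DMSO control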;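 further: ratio of well signal to plate DMSO mean so 100% equals DMSO level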); details: S. cerevisiae MEP2-GFP strain, 3 h, at 10 µM, stronger effect = higher value
# [15] = AGP1-GFP expression modulators, hit retest, confirmation, cell-based, flow cytometry, S. cerevisiae, cherry picks (AID 2273;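 active means GFP response above 150% of the DMSO level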;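 further: median GFP channel fluorescence over the whole cell population gate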); details: S. cerevisiae AGP1-GFP strain, 3 h, at 10 µM
# [16] = modulators of CIT2-GFP expression in yeast, confirmation, S. cerevisiae, GFP fusion, cherry picks, mother/daughter gates (AID 2274;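 active means GFP response above 150% of the DMSO level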); details: S. cerevisiae CIT2-GFP strain, flow cytometry, 3 h, at 10 µM, stronger effect = higher value
# [17] = measured here: daughter cell gate
# [18] = measured here: mother cell gate
smiles,measurement,setting,value
Cc1ccc(C)c(OCCn2cc(C(=O)O)c3ccccc32)c1,outcome,[1],inactive
O=C(O)c1cn(Cc2ccc(Cl)cc2)c2ccccc12,outcome,[1],inactive
same,"fluorescence, percent of control (lower = inhibition)",[2],76.5%
same,outcome,[3],inactive
same,"GTP binding signal, raw median fluorescence (lower = inhibition) (MCF (arbitrary fluorescence units))",[4],77.6
same,outcome,[5],inactive
Nc1ccc(C(=O)N/N=C2/CN3CCC2CC3)cc1,inhibition,[6],-1.4% (inactive)
same,binding response (% of control),[7],102% (inactive)
same,response (percent of control binding),[8],98.3% (inactive)
same,response (% of control binding),[9],99.4% (inactive)
same,binding response (% of control),[10],100% (inactive)
same,response (percent of control binding),[11],92.4% (inactive)
CCOc1ccc(C2SCC(=O)Nc3c2c(C)nn3C2CCOC(C)(C)C2)cc1 (stereo not drawn),outcome,[1],inactive
same,"fluorescence, percent of control (lower = inhibition)",[2],96.5%
same,outcome,[3],inactive
same,"GTP binding signal, raw median fluorescence (lower = inhibition) (MCF (arbitrary fluorescence units))",[4],195
same,outcome,[5],inactive
C[C@]12CC[C@@H](O)C[C@@H]1CC[C@@H]1[C@@H]2CC[C@]2(C)[C@@H](O)CC[C@@H]12,GFP response vs DMSO,[12],92.2% (inactive)
same,GFP response vs DMSO,[12]; [17],87.3%
same,GFP response vs DMSO,[12]; [18],94.1%
same,GFP response relative to DMSO,[13],112% (inactive)
same,GFP response relative to DMSO,[13]; measured here: daughter cell gate response,107%
same,GFP response relative to DMSO,[13]; measured here: mother cell gate response,119%
same,GFP response vs DMSO,[14],89.9% (inactive)
same,"GFP response, % of DMSO",[15],90% (inactive)
same,"GFP response, % of DMSO",[16],85.5% (inactive)
same,"GFP response, % of DMSO",[16]; [17],86.2%
same,"GFP response, % of DMSO",[16]; [18],87.8%
Cc1ccccc1OCCCn1cc(C(=O)O)c2ccccc21,outcome,[1],inactive
same,"fluorescence, percent of control (lower = inhibition)",[2],68.3%
same,outcome,[3],inactive
same,"GTP binding signal, raw median fluorescence (lower = inhibition) (MCF (arbitrary fluorescence units))",[4],37.8
same,outcome,[5],inactive
O=C(O)c1cn(Cc2ccc(F)cc2)c2ccccc12,outcome,[1],inactive
same,"fluorescence, percent of control (lower = inhibition)",[2],106%
same,outcome,[3],inactive
same,"GTP binding signal, raw median fluorescence (lower = inhibition) (MCF (arbitrary fluorescence units))",[4],91.8
same,outcome,[5],inactive
O=c1[nH]c(=S)[nH]c(O)c1N=Nc1cc2c(cc1[N+](=O)[O-])OCO2,outcome,[1],inactive
same,"fluorescence, percent of control (lower = inhibition)",[2],24.3%
same,outcome,[3],inactive
same,"GTP binding signal, raw median fluorescence (lower = inhibition) (MCF (arbitrary fluorescence units))",[4],211
same,outcome,[5],inactive
Cc1cc(OCCCn2cc(C(=O)O)c3ccccc32)ccc1Cl,outcome,[1],inactive
same,"fluorescence, percent of control (lower = inhibition)",[2],58.1%
same,outcome,[3],inactive
same,"GTP binding signal, raw median fluorescence (lower = inhibition) (MCF (arbitrary fluorescence units))",[4],28.5
same,outcome,[5],inactive
CC1(C)CC(n2[nH]c(=O)c3c2NC(=O)CSC3c2ccccc2)CCO1 (stereo not drawn),outcome,[1],inactive
same,"fluorescence, percent of control (lower = inhibition)",[2],35.5%
same,outcome,[3],inactive
same,"GTP binding signal, raw median fluorescence (lower = inhibition) (MCF (arbitrary fluorescence units))",[4],266
same,outcome,[5],inactive
CN(C)c1ccc(/C=C/C=C2/C(=O)NC(=O)N(c3ccccc3)C2=O)cc1,outcome,[1],inactive
same,"fluorescence, percent of control (lower = inhibition)",[2],23.6%
same,outcome,[3],inactive
same,"GTP binding signal, raw median fluorescence (lower = inhibition) (MCF (arbitrary fluorescence units))",[4],155
same,outcome,[5],inactive
Cc1ccc(C)c(OCCCn2cc(C(=O)O)c3ccccc32)c1,outcome,[1],inactive
same,"fluorescence, percent of control (lower = inhibition)",[2],61.7%
same,outcome,[3],inactive
same,"GTP binding signal, raw median fluorescence (lower = inhibition) (MCF (arbitrary fluorescence units))",[4],36.2
same,outcome,[5],inactive
